# Compound activity from PubChem BioAssay.
# LMP1 NFkB inh – EBV LMP1-driven NF-kappaB luciferase reporter inhibitors, primary screen, cell-based, luminescence, single point; 350,000 tested, 0.69% active; inhibition, % at 12.5 µM; LMP1-induced NF-kappaB luciferase reporter cells; in the data active means inhibition above about 41%;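 further: 0% = neutral control wells and 100% = reference inhibitor control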
# SRC2 inh – inhibition of GAL4-SRC2 driven luciferase reporter, primary screen, SRC2 inhibitor project, cell-based, luminescence; inhibition, % at 9 µM; Nuclear receptor coactivator 2 (Homo sapiens), Q15596; HEK293 GAL4-SRC2 luciferase reporter; 370,000 tested, 0.17% active;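 active means inhibition above the mean inhibition of all tested compounds plus 3 SD, set per campaign, cut at about 52% in these data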;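 further: 0% = DMSO treated cells and 100% = cells given Gossypol at 36 µM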
# SRC1 inh – SRC1 coactivator transcriptional activity inhibitors, primary screen, cell-based, luminescence. Nuclear receptor coactivator 1 (Homo sapiens), Q15788. HEK293 GAL4-SRC1 luciferase reporter. inhibition, % at 3.6 µM. 360,000 tested, 0.12% active;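 active means inhibition above the campaign mean plus 3 SD, with each screening campaign given its own cutoff, cut at about 60% in these data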;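 further: 0% = DMSO treated cells and 100% = gossypol at 36 µM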
# NR5A2 inv ag – LRH-1 (NR5A2) inverse agonists, primary screen, cell-based, luminescence, HEK293T, StAR-luciferase reporter; Nuclear receptor subfamily 5 group A member 2 (Homo sapiens), O00482; LRH-1 transfected, 24 h; inhibition, % at 3.6 µM; 360,000 tested, 0.13% active;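 active means inhibition above the mean inhibition of all tested compounds plus 3 SD, cut at about 73% in these data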;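 further: 0% = DMSO wells and 100% = reporter-only cells lacking LRH-1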
# Target sequence (O00482 whole entry, looked up): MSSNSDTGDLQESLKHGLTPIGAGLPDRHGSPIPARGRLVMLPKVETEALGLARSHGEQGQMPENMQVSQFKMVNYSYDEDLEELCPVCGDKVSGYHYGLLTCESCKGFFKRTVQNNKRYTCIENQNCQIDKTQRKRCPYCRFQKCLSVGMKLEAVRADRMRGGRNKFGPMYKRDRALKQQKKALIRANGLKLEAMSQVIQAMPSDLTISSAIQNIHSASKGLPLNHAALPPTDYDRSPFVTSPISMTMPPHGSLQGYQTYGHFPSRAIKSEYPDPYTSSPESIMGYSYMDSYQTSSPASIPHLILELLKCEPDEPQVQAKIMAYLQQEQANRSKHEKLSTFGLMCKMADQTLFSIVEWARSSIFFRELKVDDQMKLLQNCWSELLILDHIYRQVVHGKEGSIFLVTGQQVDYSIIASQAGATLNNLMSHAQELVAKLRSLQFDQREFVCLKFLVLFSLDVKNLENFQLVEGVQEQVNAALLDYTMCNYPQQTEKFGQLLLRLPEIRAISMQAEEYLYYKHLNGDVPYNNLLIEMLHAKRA
# SRC3 inh – SRC3 coactivator transcriptional activity inhibitors, primary screen, cell-based, luminescence; HEK293 GAL4-SRC3 luciferase reporter; inhibition, % at 3.6 µM; 360,000 tested, 0.17% active; AID 588352, 2011;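 active means inhibition above a per-campaign cutoff, the mean of all compounds plus 3 SD, cut at about 60% in these data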;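 further: 0% = DMSO-treated cells and 100% = gossypol-treated cells at 36 µM; higher means less SRC3-driven luciferase light from the GAL4 reporter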
# Active calls of the source: *; ? = inconclusive; · = no result given. The list is not random: actives were taken first. Their share in the collection is about 0.78%.
SMILES,LMP1 NFkB inh,SRC2 inh,SRC1 inh,NR5A2 inv ag,SRC3 inh
CCC1=C(CC2NCCc3ccccc32)CC2c3cc(OC)c(OC)cc3CCN2C1 (configuration not stated),-1.7,55.1*,73.1*,87.9*,82.5*
CCN(CC)c1ccc(NC(=O)CCCCC(=O)Nc2ccc(N(CC)CC)cc2)cc1,13.5,56.9*,6.3,3.1,31.9
C=CS(=O)(=O)c1ccc(Oc2ccc(S(=O)(=O)C=C)cc2)cc1,?,70.2*,-294.6,9.2,-135.0
CCOc1ccccc1C(=O)N[C@H](C(=O)OCc1cc([N+](=O)[O-])cc2c1OCOC2)C(C)C,49.4*,-4.1,-3.0,2.8,-1.3
COC(=O)C1CN(Cc2ccc(Cl)cc2)CCS(=O)(=O)N1Cc1cn(Cc2ccc(OC)cc2)nn1 (configuration not stated),·,-6.3,·,·,·
COc1ccc(/C=C2\SC(=S)N(CCCC(=O)N3CCCCC3CCO)C2=O)cc1 (configuration not stated),6.8,76.8*,24.4,27.5,34.2
COc1cccc(N2C(=O)CC(NNC(=O)c3cccs3)C2=O)c1 (configuration not stated),-1.5,99.8*,-4.8,-24.7,2.1
C[N+]1(CC2COC3(CCCCC3)O2)CCCC1 (configuration not stated),-15.0,96.9*,-1.5,0.7,8.8
Cc1nc(Sc2nnnn2C)c2c3c(sc2n1)CCC3,48.4*,24.6,-17.9,10.2,6.7
Cc1ccc(CSc2nc3ccncc3[nH]2)cc1,47.3*,-53.8,-87.0,-139.8,-133.7
COc1cc(C=NO)nc(-c2ccccn2)c1,57.1*,33.1,79.2*,84.5*,86.0*
O=C1/C(=C\c2ccccc2)SC(=S)N1CCC(=O)N1CCCCC1CCO (configuration not stated),-5.5,4.8,-4.7,7.0,8.9
O=C(NC1CCCC1)C(c1ccccc1)n1c(CSCCOc2ccccc2)nc2ccccc21 (configuration not stated),·,77.1*,·,20.3,·
C[C@@H]1COc2cc(Br)ccc2S(=O)(=O)N1Cc1cn(Cc2ccc(C(F)(F)F)cc2)nn1,·,-4.8,·,·,·
Cc1ccccc1CC(=O)NCc1cccnc1,66.8*,-5.2,-2.0,10.3,-2.9
CC(O)CNc1ncnc2nc[nH]c12 (configuration not stated),-4.6,-9.7,7.1,-11.9,-21.9
Cc1ccc(NC(=O)c2cc3ccccc3o2)cc1S(=O)(=O)N(C)C,-27.9,-86.7,-105.4,-142.5,-78.5
CC(C)c1ccc(/C=C(\c2nc3ccccc3[nH]2)S(=O)(=O)c2ccccc2)cc1,-72.1,53.0*,28.2,57.4,73.5*
Cn1c(SCC2CCCCC2)nnc1-c1ccco1,·,-35.6,·,·,·
Cc1cnc(NC(=O)CCNC(=O)c2ccccc2Cl)s1,1.9,-40.2,-5.1,-13.1,2.2
NS(=O)(=O)c1ccc(Oc2ccc(S(N)(=O)=O)cc2)cc1,5.6,7.5,2.9,-5.6,-7.9
Cc1ccc(/C=C2\SC(=S)N(CCCC(=O)Nc3ccccn3)C2=O)cc1,55.7*,89.3*,47.9,41.9,57.4
COc1ccc(S[C@]2(C(=O)N3CCN(c4ncccn4)CC3)CC(=O)N(C(=O)/C=C/c3ccccc3)[C@@H]2c2ccc(OC)cc2)cc1,·,5.4,·,·,·
COc1ccccc1/C=N\NC(=O)c1c(C)nc2ccc(Cl)cn12,1.3,-5.1,-5.6,6.8,1.9
O=C(O)C1C2C=CC(C2)C1C(=O)NCCC1=CCCCC1 (configuration not stated),-14.4,-7.8,-4.4,7.1,14.1
SMILES,LMP1 NFkB inh,SRC2 inh,SRC1 inh,NR5A2 inv ag,SRC3 inh
Cc1oc2c(c1C(=O)O)C(=O)c1ccccc1C2=O,2.8,-24.0,1.0,13.7,10.6
Fc1ccc2[nH]c3c(N4CCN(c5ccccc5)CC4)ncnc3c2c1,50.2*,21.0,25.3,27.9,28.7
O=C(COc1c(Br)cc(Br)c2cccnc12)N1CCCCC1,-1.5,-19.6,-3.6,-7.8,10.3
N#CCC[C@H]1CC[C@]2(CCCN(C(=O)C3CCCC3)C2)O1,·,-13.5,·,·,·
O=C(NCCc1ccccc1)OCc1cn(-c2ccc(F)cc2)nn1,·,-10.7,·,·,·
COc1cccc(OC(C)CCN2CCC(C(O)(c3ccccc3)c3ccccc3)CC2)c1 (configuration not stated),·,17.3,·,·,·
O=C(C=C1SCCS1)/C=C/c1ccco1,85.8*,-157.8,-132.8,-170.7,-92.6
COc1ccc2cc(CN(CC3CCCO3)C(=O)Nc3ccccc3OC)c(=O)[nH]c2c1 (configuration not stated),49.4*,23.1,-14.9,11.8,4.4
O=C(C1CCCN1S(=O)(=O)c1ccc([N+](=O)[O-])cc1)N1CCN(c2ccccc2)CC1 (configuration not stated),·,-8.7,·,·,·
O=C1NC(=S)N/C1=C/C=C/c1ccccc1,-4.0,-7.3,-33.7,-33.6,-24.7
Cc1cccc(C(=O)N2CCCC(Nc3ccc(C)c(C)c3)C2)n1 (configuration not stated),2.2,-19.1,6.2,-5.5,-3.7
O=C(N/N=C/c1c(O)ccc2ccccc12)c1ccc(Br)o1,60.7*,8.4,-2.8,-0.3,39.4
CC(=O)Nc1cc2ccccc2oc1=O,-52.6,-14.3,5.0,-6.0,-4.1
C=CCN(CC=C)c1ncnc2[nH]ncc12,29.1,53.2*,54.7,29.0,53.1
O=C1CSc2ccc(C(=O)N3CCCC(C(=O)N4CCOCC4)C3)cc2N1 (configuration not stated),·,-27.8,·,·,·
COc1ccc(OC)c2[nH]c(=O)c(CCNC(=O)c3ccc(S(=O)(=O)N(C)C)cc3)cc12,68.7*,-17.4,2.6,-3.6,14.2
C/C(CC(=O)NC1C2CC3CC(C2)CC1C3)=N\NC(=O)Cc1cccs1 (configuration not stated),-10.8,98.1*,-23.6,-9.6,-9.1
COc1cccc(OC)c1C(=O)NNC(=O)c1cccc(COc2ccc3c(c2)CCC3)c1,29.9,-39.4,-132.4,-331.3,-75.7
CCn1c(SC(C)C)nnc1-c1c[nH]c2ccccc12,83.9*,4.2,-1.0,5.1,13.4
O=C(Nc1ccc(Cl)cc1)c1ccc2snnc2c1,79.9*,-57.5,-65.7,-78.0,-57.1
COc1cccc(/C=N/NC(=O)c2ccc(-c3ccccc3)cc2)c1O,57.3*,15.7,44.6,53.1,68.1*
COc1cccc(C(=O)CC(=O)C(=O)Nc2ccc(C)cc2Cl)c1,46.4*,21.8,16.4,-6.1,17.9
C=C1C(=O)[C@]23C[C@H]1CCC2[C@@]1(C)C(C[C@@H]3O)[C@](C)(C(=O)OC)CC[C@@H]1O (some centres not stated),·,63.6*,43.0,47.9,40.4
CC(=NNC(=S)SCc1ccccc1)c1ccccn1,35.4,-17.6,-3.6,4.0,-21.9
COc1ccc(/C=N/NC(=O)c2cccc(NC(C)=O)c2)c(OC)c1,-2.4,-15.3,-20.9,-7.1,3.8
CC(C)NC(=O)[C@]1(C#N)CC(=O)N(C)[C@@H]1c1ccccc1,·,17.7,·,·,·
CN(Cc1ccccc1)C1=CC(=[N+]2CCCC2)CC(C)(C)C1,15.2,7.6,38.8,72.3,62.6*
